# The supplement of paper PMC12282887
# ± gives the standard deviation of the averaged measurements.
# Assays:
# Assay in all cases: promoter activity interaction Z-score (Lux/OD deviation from empty-vector control); higher = stronger promoter induction by the compound
# [1] = test system: E. coli BW25113 acrABp lux reporter
# In short: (§1)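 E. coli BW25113 luxCDABE reporter strains grew at 37°C in 40 µl LB Lennox in 384-well plates, with OD600 and luminescence read every 30 min for 12 h. After integration over 0–8 h for wild type or 1–9 h for deletion strains, wells under 10% of the median growth value were removed. Each score is the Z-transformed residual of growth-normalised luminescence fitted against a control.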
# [2] = test system: E. coli BW25113 micFp lux reporter
# In short: as §1
# [3] = test system: E. coli BW25113 ompFp lux reporter
# In short: as §1
# [4] = test system: E. coli BW25113 robp lux reporter
# In short: as §1
# [5] = test system: E. coli BW25113 soxSp lux reporter
# In short: as §1
# [6] = test system: E. coli BW25113 tolCp lux reporter
# In short: as §1
# [7] = 28.4 µg/ml, genetic background: wild type
# [8] = 28.4 µg/ml, genetic background: ΔmarA
# [9] = 28.4 µg/ml, genetic background: Δrob
# [10] = 28.4 µg/ml, genetic background: ΔsoxS
# [11] = 56.8 µg/ml, genetic background: wild type
# [12] = 56.8 µg/ml, genetic background: ΔmarA
# [13] = 56.8 µg/ml, genetic background: Δrob
# [14] = 56.8 µg/ml, genetic background: ΔsoxS
# [15] = 113.7 µg/ml, genetic background: wild type
# [16] = 113.7 µg/ml, genetic background: ΔmarA
# [17] = 113.7 µg/ml, genetic background: Δrob
# [18] = 113.7 µg/ml, genetic background: ΔsoxS
# [19] = 227.3 µg/ml, genetic background: wild type
# [20] = 227.3 µg/ml, genetic background: ΔmarA
# [21] = 227.3 µg/ml, genetic background: Δrob
# [22] = 227.3 µg/ml, genetic background: ΔsoxS
smiles,measurement,setting,value
COc1ccc(CCN(C)CCCC(C#N)(c2ccc(OC)c(OC)c2)C(C)C)cc1OC (stereo unspecified) [Verapamil],promoter activity interaction Z-score,[1]; [7],-0.0103 ± 0.0068
same,promoter activity interaction Z-score,[1]; [8],0.651 ± 0.14
same,promoter activity interaction Z-score,[1]; [9],-0.17 ± 0.16
same,promoter activity interaction Z-score,[1]; [10],-0.0848 ± 0.7
same,promoter activity interaction Z-score,[1]; [11],0.383 ± 0.58
same,promoter activity interaction Z-score,[1]; [12],0.649 ± 0.29
same,promoter activity interaction Z-score,[1]; [13],0.236 ± 0.12
same,promoter activity interaction Z-score,[1]; [14],-0.365 ± 0.9
same,promoter activity interaction Z-score,[1]; [15],0.623 ± 0.79
same,promoter activity interaction Z-score,[1]; [16],2.27 ± 1.4
same,promoter activity interaction Z-score,[1]; [17],0.0537 ± 0.02
same,promoter activity interaction Z-score,[1]; [18],-0.0861 ± 0.73
same,promoter activity interaction Z-score,[1]; [19],0.502 ± 0.14
same,promoter activity interaction Z-score,[1]; [20],2.09 ± 0.52
same,promoter activity interaction Z-score,[1]; [21],0.279 ± 0.19
same,promoter activity interaction Z-score,[1]; [22],0.136 ± 0.55
same,promoter activity interaction Z-score,[2]; [7],0.174 ± 0.55
same,promoter activity interaction Z-score,[2]; [8],0.00711 ± 0.17
same,promoter activity interaction Z-score,[2]; [9],0.232 ± 0.1
same,promoter activity interaction Z-score,[2]; [10],-0.114 ± 0.26
same,promoter activity interaction Z-score,[2]; [11],0.0628 ± 0.15
same,promoter activity interaction Z-score,[2]; [12],0.0935 ± 0.19
same,promoter activity interaction Z-score,[2]; [13],0.195 ± 0.062
same,promoter activity interaction Z-score,[2]; [14],-0.187 ± 0.36
same,promoter activity interaction Z-score,[2]; [15],0.65 ± 0.19
same,promoter activity interaction Z-score,[2]; [16],0.105 ± 0.032
same,promoter activity interaction Z-score,[2]; [17],0.115 ± 0.16
same,promoter activity interaction Z-score,[2]; [18],-0.238 ± 0.43
same,promoter activity interaction Z-score,[2]; [19],0.41 ± 0.066
same,promoter activity interaction Z-score,[2]; [20],-0.0581 ± 0.06
same,promoter activity interaction Z-score,[2]; [21],-0.1466 ± 0.00035
same,promoter activity interaction Z-score,[2]; [22],-0.0743 ± 0.052
same,promoter activity interaction Z-score,[3]; [7],-0.365 ± 0.11
same,promoter activity interaction Z-score,[3]; [8],-1.14 ± 0.89
same,promoter activity interaction Z-score,[3]; [9],-0.51 ± 0.49
same,promoter activity interaction Z-score,[3]; [10],-0.279 ± 0.15
same,promoter activity interaction Z-score,[3]; [11],-0.296 ± 0.077
same,promoter activity interaction Z-score,[3]; [12],-0.384 ± 0.03
same,promoter activity interaction Z-score,[3]; [13],-0.384 ± 0.42
same,promoter activity interaction Z-score,[3]; [14],-0.491 ± 0.42
same,promoter activity interaction Z-score,[3]; [15],0.443 ± 0.46
same,promoter activity interaction Z-score,[3]; [16],0.589 ± 0.067
same,promoter activity interaction Z-score,[3]; [17],0.355 ± 1.1
same,promoter activity interaction Z-score,[3]; [18],-0.599 ± 0.19
same,promoter activity interaction Z-score,[3]; [19],1.21 ± 0.48
same,promoter activity interaction Z-score,[3]; [20],1.56 ± 0.13
same,promoter activity interaction Z-score,[3]; [21],1.4 ± 0.93
same,promoter activity interaction Z-score,[3]; [22],1.09 ± 0.35
same,promoter activity interaction Z-score,[4]; [7],0.158 ± 0.075
same,promoter activity interaction Z-score,[4]; [8],0.0269 ± 0.54
same,promoter activity interaction Z-score,[4]; [9],0.215 ± 1.7
same,promoter activity interaction Z-score,[4]; [10],0.00204 ± 1.1
same,promoter activity interaction Z-score,[4]; [11],1.19 ± 0.91
same,promoter activity interaction Z-score,[4]; [12],-0.42 ± 0.62
same,promoter activity interaction Z-score,[4]; [13],-0.201 ± 0.23
same,promoter activity interaction Z-score,[4]; [14],0.308 ± 0.86
same,promoter activity interaction Z-score,[4]; [15],1.4 ± 0.44
same,promoter activity interaction Z-score,[4]; [16],1.73 ± 0.022
same,promoter activity interaction Z-score,[4]; [17],0.608 ± 0.43
same,promoter activity interaction Z-score,[4]; [18],-0.00665 ± 0.6
same,promoter activity interaction Z-score,[4]; [19],1.1 ± 0.18
same,promoter activity interaction Z-score,[4]; [20],2.29 ± 0.91
same,promoter activity interaction Z-score,[4]; [21],0.783 ± 1.4
same,promoter activity interaction Z-score,[4]; [22],1.05 ± 0.94
same,promoter activity interaction Z-score,[5]; [7],-0.18 ± 0.32
same,promoter activity interaction Z-score,[5]; [8],-0.165 ± 0.065
same,promoter activity interaction Z-score,[5]; [9],0.0441 ± 0.32
same,promoter activity interaction Z-score,[5]; [10],-0.273 ± 0.25
same,promoter activity interaction Z-score,[5]; [11],-0.187 ± 0.26
same,promoter activity interaction Z-score,[5]; [12],-0.0917 ± 0.18
same,promoter activity interaction Z-score,[5]; [13],-0.138 ± 0.19
same,promoter activity interaction Z-score,[5]; [14],-0.142 ± 0.42
same,promoter activity interaction Z-score,[5]; [15],0.17 ± 0.18
same,promoter activity interaction Z-score,[5]; [16],-0.0904 ± 0.16
same,promoter activity interaction Z-score,[5]; [17],-0.00688 ± 0.12
same,promoter activity interaction Z-score,[5]; [18],-0.0619 ± 0.28
same,promoter activity interaction Z-score,[5]; [19],-0.0451 ± 0.043
same,promoter activity interaction Z-score,[5]; [20],-0.359 ± 0.078
same,promoter activity interaction Z-score,[5]; [21],-0.361 ± 0.061
same,promoter activity interaction Z-score,[5]; [22],-0.0524 ± 0.36
same,promoter activity interaction Z-score,[6]; [7],0.46 ± 1.1
same,promoter activity interaction Z-score,[6]; [8],-0.252 ± 0.52
same,promoter activity interaction Z-score,[6]; [9],1.67 ± 0.9
same,promoter activity interaction Z-score,[6]; [10],0.403 ± 0.82
same,promoter activity interaction Z-score,[6]; [11],0.842 ± 0.79
same,promoter activity interaction Z-score,[6]; [12],0.112 ± 0.0026
same,promoter activity interaction Z-score,[6]; [13],1.38 ± 0.88
same,promoter activity interaction Z-score,[6]; [14],0.773 ± 0.7
same,promoter activity interaction Z-score,[6]; [15],1.44 ± 0.11
same,promoter activity interaction Z-score,[6]; [16],0.195 ± 0.35
same,promoter activity interaction Z-score,[6]; [17],0.654 ± 0.3
same,promoter activity interaction Z-score,[6]; [18],0.501 ± 1.5
same,promoter activity interaction Z-score,[6]; [19],0.0187 ± 0.66
same,promoter activity interaction Z-score,[6]; [20],-0.769 ± 0.041
same,promoter activity interaction Z-score,[6]; [21],-0.237 ± 0.19
same,promoter activity interaction Z-score,[6]; [22],-0.139 ± 0.8
